Compound activity: PubChem, Johns Hopkins Ion Channel Center
KCNQ2 pot: potentiators of rat KCNQ2 potassium channel. 310,000 compounds, 0.54% hits. O88943. B-score at 10 µM. CHO-K1 KCNQ2, FluxOR thallium flux fluorescence; hits give high values;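 active = fluorescence ratio B-score at least 3 SD of library B-scores, with initial fluorescence B-score within 3 of them, cut at about 5.3 in these data; same plate scores as AID 2156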;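 also: B-score of peak minus minimum over baseline fluorescence ratio after K+ and Tl+ stimulus; positive B-score means potentiation of KCNQ2 with more thallium influx and brighter signal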
KCNQ2 inh: inhibitors of rat KCNQ2 potassium channel. CHO-K1 KCNQ2, FluxOR thallium flux, 20 min; hits give low values. B-score at 10 µM. 310,000 compounds, 1.1% hits. AID 2156;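 active = fluorescence ratio B-score at most minus 3 library SDs, with starting brightness B-score within 2 library SDs, cut at about -5.5 in these data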
KCNQ2 block conf: rat KCNQ2 channel inhibition, confirmatory screen; shares compounds with KCNQ2 inh; KCNQ2-expressing cells, thallium flux; hits give low values; activity change, negative = inhibition, % at 10 µM; 1,000 compounds, 57% hits
KCNQ1 spec: human KCNQ1 activity in KCNQ2 inhibitor specificity screen | 1,000 compounds, 15% hits | shares compounds with KCNQ2 inh | activity change, negative = inhibition, % at 10 µM | KCNQ1-expressing cells, FluxOR thallium flux fluorescence; hits give low values | AID 493026;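 active = activity change at least 3 SD of negative controls below their mean in both duplicate wells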;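 also: CHO cells stably transfected with KCNQ1 and depolarized by potassium stimulus; peak minus minimum fluorescence over baseline after thallium addition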
Target sequence (P51787 whole entry, looked up): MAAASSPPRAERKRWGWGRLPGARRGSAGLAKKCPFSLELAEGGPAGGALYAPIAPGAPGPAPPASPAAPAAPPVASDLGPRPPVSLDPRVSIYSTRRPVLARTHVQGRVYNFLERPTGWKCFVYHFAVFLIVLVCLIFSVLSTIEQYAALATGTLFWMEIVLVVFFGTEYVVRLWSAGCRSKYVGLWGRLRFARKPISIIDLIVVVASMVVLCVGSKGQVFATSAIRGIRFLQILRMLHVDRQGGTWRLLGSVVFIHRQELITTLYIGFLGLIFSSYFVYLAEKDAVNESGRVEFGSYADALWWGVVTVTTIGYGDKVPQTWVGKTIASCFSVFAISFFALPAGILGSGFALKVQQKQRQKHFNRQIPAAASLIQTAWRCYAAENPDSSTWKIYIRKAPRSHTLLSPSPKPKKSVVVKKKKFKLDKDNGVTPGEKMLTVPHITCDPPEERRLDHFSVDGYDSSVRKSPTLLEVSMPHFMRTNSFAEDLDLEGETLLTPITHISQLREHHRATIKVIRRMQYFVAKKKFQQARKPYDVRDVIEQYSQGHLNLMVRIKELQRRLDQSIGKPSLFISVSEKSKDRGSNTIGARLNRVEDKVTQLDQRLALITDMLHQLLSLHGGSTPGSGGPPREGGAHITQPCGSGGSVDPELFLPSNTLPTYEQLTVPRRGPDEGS
CHO parental ctr: KCNQ2 inhibitor counter-screen hit in parental CHO cells. 1,000 compounds, 14% hits. thallium flux counter-screen; hits give low values. AID 493029. shares compounds with KCNQ2 inh. activity change, % at 10 µM
KCNQ2 patch conf: confirmation of rat KCNQ2 potassium channel inhibitors. shares compounds with KCNQ2 inh. KCNQ2-expressing cells, automated patch clamp current. calls only at 10 µM. 550 compounds, 49% hits. AID 588531
Hits are given with their value. A selection: hits, their analogues and other compounds. The true share with any hit is near 1.6%. Unless noted, no rule for the calls is given here.

`O=C(/C=C/c1cn(-c2ccccc2)nc1-c1ccccc1)Nc1ccc(C(=O)O)cc1` gave KCNQ2 pot inactive and KCNQ2 inh inactive.
`CC(=O)c1cnn(-c2ccccc2)c1C` gave KCNQ2 pot inactive and KCNQ2 inh inactive.
`COc1ccc(NC(=S)N(Cc2ccccn2)Cc2ccccc2Cl)cc1` gave KCNQ2 pot inactive, KCNQ2 inh -7.86, KCNQ2 block conf inactive, KCNQ1 spec inactive and CHO parental ctr inactive.
Screening O=C(COc1ccccc1-c1ccccc1)NCc1ccco1 returned KCNQ2 pot inactive, KCNQ2 inh -8.5, KCNQ2 block conf inactive, KCNQ1 spec inactive and CHO parental ctr inactive.
`O=[N+]([O-])c1ccc(C2CCCC/C2=N/OCc2ccccc2F)c([N+](=O)[O-])c1` (configuration not stated) gave KCNQ2 pot inactive, KCNQ2 inh -10, KCNQ2 block conf -36%, KCNQ1 spec inactive, CHO parental ctr inactive and KCNQ2 patch conf inactive.
`CC(NC(=O)CCC(=O)Nc1ccccc1O)c1ccccc1` (configuration not stated) gave KCNQ2 pot inactive and KCNQ2 inh inactive.
Screening COc1ccc(CNCC(O)(c2ccc(Cl)cc2)c2ccc(Cl)cc2)cc1 returned KCNQ2 pot inactive, KCNQ2 inh -7.7, KCNQ2 block conf inactive, KCNQ1 spec inactive and CHO parental ctr inactive.
CCOC(=O)N1CCc2c(sc3c2c(=O)n(Cc2ccccc2)c(=O)n3Cc2ccc(C)cc2)C1 was read as KCNQ2 pot inactive, KCNQ2 inh -7.7, KCNQ2 block conf inactive, KCNQ1 spec inactive and CHO parental ctr inactive.
For Cc1cc(C(=O)NCc2ccccc2Cl)c2ccccc2n1 the results were KCNQ2 pot inactive, KCNQ2 inh -7.2, KCNQ2 block conf -22%, KCNQ1 spec inactive, CHO parental ctr inactive and KCNQ2 patch conf inactive.
COC(=O)/C=C1/S/C(=N/NC(=O)c2ccccc2C)NC1=O was read as KCNQ2 inh inactive.
Screening O=C(C1COc2ccccc2O1)N1CCN(c2ccccn2)CC1 (configuration not stated) returned KCNQ2 inh inactive.
COCCNC(C(=O)Nc1cc(Cl)cc(Cl)c1)c1ccccc1 (configuration not stated) was read as KCNQ2 pot inactive, KCNQ2 inh -8.06, KCNQ2 block conf -29.5%, KCNQ1 spec inactive, CHO parental ctr inactive and KCNQ2 patch conf active.
`COc1cc(C(=O)Nc2c(C)cc(C)cc2C)c(Br)c(OC)c1OC` gave KCNQ2 pot inactive, KCNQ2 inh -8.77, KCNQ2 block conf inactive, KCNQ1 spec inactive and CHO parental ctr inactive.
For CC(=O)Nc1nnc(SCC(=O)N2CCCc3ccccc32)s1 the results were KCNQ2 pot inactive and KCNQ2 inh inactive.
CC(C)Cc1csc(NC(=O)c2ccccc2Cl)c1C(=O)O was read as KCNQ2 inh inactive.
For Cc1cccc(-c2cc(C(=O)N3CCCc4ccccc43)c3ccccc3n2)c1 the results were KCNQ2 pot inactive, KCNQ2 inh -6.83, KCNQ2 block conf -40.5%, KCNQ1 spec -42.0%, CHO parental ctr -34.0% and KCNQ2 patch conf inactive.
Screening COc1ccc(C(CNC(=O)c2oc3cc(C)c(C)cc3c2C)N2CCCCC2)cc1 (configuration not stated) returned KCNQ2 inh inactive.
Screening Clc1ccc(SCc2cn3ccsc3n2)cc1 returned KCNQ2 inh inactive.
Screening CCC(C(=O)NCc1cccnc1)n1nc(C)n2c(cc3occc32)c1=O (configuration not stated) returned KCNQ2 inh inactive.
Screening Cc1cc(NC2CCCCC2)nc(NCc2ccccc2)n1 returned KCNQ2 pot inactive, KCNQ2 inh -8.3, KCNQ2 block conf inactive, KCNQ1 spec inactive and CHO parental ctr inactive.
`CN(Cc1cnccn1)Cc1cn(Cc2ccccc2)nc1-c1ccc2c(c1)OCO2` gave KCNQ2 inh inactive.
Screening N#Cc1c(SCC(=O)Nc2ccc(Cl)cc2Cl)sc2c(O)cc(=O)[nH]c12 returned KCNQ2 pot inactive and KCNQ2 inh inactive.
`N#Cc1c(-c2ccccc2)cc(C2CC2)nc1SCC(=O)O` gave KCNQ2 pot inactive and KCNQ2 inh inactive.
Screening O=C(Nc1ccccc1Cl)c1cc(S(=O)(=O)N2CCCCC2)ccc1N1CCOCC1 returned KCNQ2 inh inactive.
